The full list was thinned out, with hits kept by preference.
Pf apPOL inh: Pf-apPOL DNA polymerase inhibition; Recombinant Pf-apPOL, molecular beacon fluorescence, 1.5 h; inhibition, % at 10 µM; hit rate 0.25% among 210,000; AID 1794808
mHTT-CaM PPI inh: disrupts binding of mutant huntingtin to calmodulin. hit rate 3.6% among 190,000. AID 1671202. inhibition, % at 15 µM. AlphaScreen His-mHTT/GST-CaM binding, luminescence
Of the large screens only hits and unclear results are named; the others gave an inactive call; ! = a repeat was not active. Rule as the data show it: active = inhibition above about 50%; inactive = the rest.

O=C(NCc1csc(C2CCCN(C(=O)c3ccoc3)C2)n1)C1CC1 (stereo not drawn)	none
COc1ccc(OC)c(N=Cc2c(C)[nH]n(-c3ccccc3)c2=O)c1	mHTT-CaM PPI inh 67.0
c1ccc(CSc2nnc(C34CC5CC(CC(C5)C3)C4)o2)nc1	none (no result: Pf apPOL inh)
COCCN1COc2ccc3c(=O)c(Oc4ccc(C(=O)OC)cc4)coc3c2C1	none
CCOCN(C(=O)CSc1nc2ccccc2[nH]1)c1c(C)cccc1CC	none
CC1=NN(c2ccccc2)C(=O)/C1=C/c1ccc(OCc2ccccc2)cc1	none
COc1cc(CN2CCCCCC2)cc(I)c1O	none
O=C(O)C1C2C=CC(C2)C1C(=O)Nc1cccnc1 (stereo not drawn)	none
CCOc1cc2c(cc1OCC)C1C(C(=O)Nc3cc(C)ccn3)c3ccccc3C(=O)N1CC2 (stereo not drawn)	mHTT-CaM PPI inh 51
COc1ccc(Oc2ccc(C(F)(F)F)cc2NC(=O)c2ccc(OC)cc2)cc1	none (no result: mHTT-CaM PPI inh)
COc1cccc(NC(=O)N2CCCC3(C2)Nc2ccccc2NC3=NC(C)(C)C)c1 (stereo not drawn)	none
CCOC(=O)CC1(NC(=O)N2CC3CCCN3c3ccccc32)CCCCC1 (stereo not drawn)	mHTT-CaM PPI inh 64
COc1cc(C)c(C)cc1S(=O)(=O)n1nnc2ccccc21	mHTT-CaM PPI inh 88
COc1cc(Br)c(CNc2cc(C)ccc2C)cc1OC	none
CC(=O)Nc1ccc(NC(=O)c2c(-c3ccccc3Cl)noc2C)cc1	none
CCOC(=O)CCC(=O)Nc1nnc(-c2csc(C)n2)o1	mHTT-CaM PPI inh 61
Cc1nc(-c2nnc(NC(=O)Cc3ccc4c(c3)OCO4)o2)cs1	none
COc1ccc(C2CC(C(F)(F)F)n3nc(C(=O)N4CCCCCC4)c(Cl)c3N2)cc1 (stereo not drawn)	none
O=C(c1ccncc1)N(c1ccc2oc3c(c2c1)CCCC3)S(=O)(=O)c1ccc(F)cc1	mHTT-CaM PPI inh 58.0
Cc1nc(-c2cnccn2)[nH]c(=O)c1C	mHTT-CaM PPI inh 70.8
OCCN=C1CCc2c1[nH]c1ccc(C3CCCCC3)cc21	mHTT-CaM PPI inh 58
COc1ccc(C)cc1NCc1ccccc1C	mHTT-CaM PPI inh 81.0
CCN(CC)c1ccc(/C=C2/C(=O)N(c3ccc(C)cc3)N=C2C)cc1	none
Clc1ccccc1C=Nc1c(-c2ccco2)nc2ccccn12	mHTT-CaM PPI inh 79.0
O=C(Nc1ccc(N2CCN(c3ccccc3)C2=O)nc1)C1CCC1	none
O=C1CCC(=O)N1c1ccccc1N1CCOCC1	none (no result: mHTT-CaM PPI inh)
Cc1ccc(NC(=O)CC2SC(=N)NC2=O)cc1Cl (stereo not drawn)	none
O=C(Nc1cccc(F)c1)N1CCC(N2CCN(Cc3ccccc3)C2=O)CC1	none
O=C(Nc1ccc2c(c1)OCO2)C1CCN(c2cncnc2N2CCCCC2)CC1	none
O=C(O)c1cc2c3c(c1)C1C=CCC1C(c1ccc(F)cc1)N3CC1CC=CC21 (stereo not drawn)	mHTT-CaM PPI inh 96.0
CCOC(=O)N1CCC2(CC1)N=C(c1ccc(F)cc1)CC(c1cc(Cl)ccc1O)N2 (stereo not drawn)	none
Cc1ccc(C2=NC(C(C)C)NC(c3cc(Br)ccc3O)C2)cc1 (stereo not drawn)	none
COc1ccccc1C(=O)N1CCC(n2c(=O)oc3ccc(C)cc32)CC1	none
Cc1cc(C)c(S(=O)(=O)N=C2C=CC(=O)C=C2)cc1C	none
O=C(NCCCN1CCCC1)c1cc2cn(C3CC3)cc2s1	Pf apPOL inh 107.5, mHTT-CaM PPI inh 99.2
COc1ccccc1C(=O)Nc1c2c(nn1-c1ccc(F)cc1)CS(=O)(=O)C2	none
Cc1[nH]nc(SCC(=O)Nc2cc(Cl)ccc2O)c1[N+](=O)[O-]	mHTT-CaM PPI inh 52
O=C1CSC(c2cn(-c3ccccc3)nc2-c2cccs2)N1Cc1ccccc1 (stereo not drawn)	none
Cc1cccc(Nc2nccc(C3CCCN(C(=O)c4ccoc4)C3)n2)c1 (stereo not drawn)	none
COc1ccc(S(=O)(=O)NCc2ccc3c(c2)OCO3)cc1[N+](=O)[O-]	none
CCNC(=O)C1CC(c2ccc(F)c(C)c2)CN(C(=O)c2ccccc2)C1 (stereo not drawn)	mHTT-CaM PPI inh 93
Cc1cc(CNC(=O)C(=O)NC(C)c2ccccc2)c(C)o1 (stereo not drawn)	none
Cc1ccc(C)c(S(=O)(=O)N=C2C=C(Nc3ccccc3)C(=O)c3ccccc32)c1	mHTT-CaM PPI inh 89.0
CCc1ccccc1NC(=O)c1cc(CC)n2nccc2n1	none
Brc1cccc(-c2nnc(SCc3ccccc3)o2)c1	none
CC(=O)N1CCN(C2=Nc3ccccc3Oc3ccccc32)CC1	none
N#Cc1c2c(c(NCCN3CCOCC3)n3c1nc1ccccc13)CCCC2	none
CCN(CCNC(=O)c1c[nH]n2c(=O)c(Cc3ccccc3F)c(C)nc12)c1ccccc1	mHTT-CaM PPI inh 79
O=C(CSCc1ccccc1)Nc1nnc(-c2ccsc2)o1	none
O=C(NCCN1CCCCCC1)C1CCN(c2cnn(Cc3ccccc3)c(=O)c2)CC1	none
CCNC(=O)c1c(NC(=O)C(C)Oc2ccccc2OC)sc2c1CCCC2 (stereo not drawn)	none
CC(C)C1C(=O)N(Cc2cn(CCC3OCCCO3)nn2)CCS(=O)(=O)N1Cc1ccc(-c2ccc(Cl)cc2)cc1 (stereo not drawn)	none
Cc1cc(Sc2ncnc(N)c2[N+](=O)[O-])nc(C)n1	none
Cc1c(Cl)cccc1S(=O)(=O)NCCC1CCN(C(=O)c2ccccc2)CC1	mHTT-CaM PPI inh 53
COc1ccc(NC(=O)N2CCc3cn(C)c4cccc(c34)C2)cc1OC	none
CCCNc1cc(N2CCC(CCC(=O)Nc3ccc4c(c3)OCO4)CC2)ncn1	mHTT-CaM PPI inh 60
O=C(c1c[nH]c2ccccc12)N1CCC2(CC1)NC(=O)N(Cc1cccc(Cl)c1)C2=O	mHTT-CaM PPI inh 100.1
O=c1[nH]c2ccc(Br)cc2c(-c2ccccc2)c1CN1CCCCC1	mHTT-CaM PPI inh 100
COc1nccnc1N1CCC(N(C)C(=O)c2ccsc2)C1 (stereo not drawn)	none
O=C(NC1CCN(c2ccccc2C(=O)N2CCOCC2)CC1)C1CC1	none
Cc1ccc(C)c(NCC(O)Cn2c(C)c(C)c3ccccc32)c1 (stereo not drawn)	mHTT-CaM PPI inh 95
CCOc1ccc(S(=O)(=O)N(C(=O)c2ccncc2)c2ccc3oc4c(c3c2)CCCC4)cc1	none
CCOc1ccc(C(=O)Nc2nc(C)cc(C)n2)cc1Br	none
O=[N+]([O-])c1ccc(Nc2nc(-c3ccncc3)cs2)cc1	none
Cn1cc2c3c(cccc31)CN(C(=O)c1ccc(Br)o1)CC2	none
CCSc1ccsc1C1C(C#N)=C(N)N(c2ccc([N+](=O)[O-])cc2)C2=C1C(=O)CCC2 (stereo not drawn)	mHTT-CaM PPI inh 51
NS(=O)(=O)c1ccc(S(=O)(=O)Nc2ccccc2)cc1	none
Cc1nn(C)cc1S(=O)(=O)NC(C)CCc1ccccc1 (stereo not drawn)	none
Cc1cccc(NS(=O)(=O)c2cc3c(s2)CCN(C(=O)C2CC2)C3)c1C	none
CC1=C(C#N)C(=O)N(CCO)C(=O)/C1=C\c1ccc(-c2cc(Cl)ccc2Cl)o1	none
N#CC(=Cc1ccc2c(c1)CCO2)S(=O)(=O)c1ccc(Cl)cc1Cl	none (no result: mHTT-CaM PPI inh)
COc1ccc(Cl)cc1N1CCN(C(C)C(=O)Nc2ccc(C)cc2)CC1 (stereo not drawn)	mHTT-CaM PPI inh 98.7
COc1ccc(CNc2cccc(N(C)C)c2)cc1	mHTT-CaM PPI inh 96
CCn1c(=O)c(N2CCC(NC(=O)NCC3CCCO3)CC2)nc2ccccc21 (stereo not drawn)	none

From PubChem
